In PubChem BioAssay AID1117319 (Southern Research Institute, 2015) one finds inhibition data, which are given here for 61 molecules.

Out of some 260,000 compounds screened, about 1,500 (0.58%) were called active. Not shown: some 5% with an inconclusive outcome. These entries were drawn from the full list. Measured potencies and affinities stand elsewhere. A number with no mark means an inactive call.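 The calls were made as follows: active = inhibition above a set limit at one or more doses, reproduced on every date tested; inconclusive = results disagree between test dates, or hit never tested in dose response; inactive = the rest.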

In this experiment the target is Virion infectivity factor (Human immunodeficiency virus type 1 group M subtype B (isolate BH10)) + Virion infectivity factor (Human immunodeficiency virus type 1 group M subtype B (isolate BRU/LAI)) + Virion infectivity factor (Human immunodeficiency virus type 1 group M subtype B (isolate PCV12)) + Virion infectivity factor (Human immunodeficiency virus type 1 group M subtype B (isolate HXB2)) + DNA dC->dU-editing enzyme APOBEC-3G (Homo sapiens) (UniProt P69720+P69721+P69722+P69723+Q9HC16). In words: HIV-1 Vif–A3G interaction blockers – biochemical, TR-FRET, GST-Vif 1-94, biotin-A3G peptide, dose response retest, primary screen (AID 1117319).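 Also: Vif residues 1-94 fused to GST binding biotinylated APOBEC3G peptide 110-148; 0% = full assay without inhibitor and 100% = GST in place of GST-Vif.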 Conditions: TR-FRET GST-Vif / biotin-A3G peptide binding; active compounds read high. On the technique in general: Time-resolved FRET reads energy transfer from a long-lived donor to a nearby acceptor.
As usually defined, the inhibition is the drop in the measured response relative to a control, in per cent. As for `C=CCn1c(O)c(C(CC)=NCCN2CCOCC2)c(=O)[nH]c1=O`, the inhibition was 65.5%.
The result for `CCCCn1c(O)c(C(CC)=Nc2ccc3c(c2)CCC3)c(=O)[nH]c1=O` reads 7.31%; that for `COc1ccccc1NC(=O)Cn1cnc2sc(C(=O)Nc3ccc(OC)c(OC)c3)c(C)c2c1=O`, 0.19%.
The result for `COc1ccc(S(=O)(=O)N2CCCCCC2)cc1C(=O)N(C)Cc1ccc(F)cc1` reads 4.27%; that for `CCN(CC)S(=O)(=O)c1cccc2cc(C(=O)O)c(O)cc12`, -3.16%.
The result for `C=CCNS(=O)(=O)c1cccc2cc(C(=O)O)c(O)cc12` reads -0.91%.
Regarding `Cc1ccc(N2C(=O)N(c3ccc(C)cc3)C3CS(=O)(=O)CC32)cc1` (stereo unspecified), the inhibition is -8.71%.
`C=CCn1c(COc2ccc(F)cc2)nnc1SCC(=O)N1CC(=O)Nc2ccccc21`: the inhibition was 3.87%.
The result for `CCOC(=O)c1cc(C)n(Cc2ccccc2)c1C` reads 24.3%.
As for `CCOC(=O)c1c(C=O)c(C)n(Cc2ccccc2)c1C`, the figure is 4.84%; as for `FC(F)(F)c1cc(-c2ccccc2)nc(NCc2cccnc2)n1`, -5.26%.
The result for `FC(F)(F)c1cc(-c2ccco2)nc(NCc2ccccc2)n1` reads 15.6%; that for `FC(F)(F)c1cc(-c2ccco2)nc(NCc2ccc(Cl)cc2)n1`, 3.96%; that for `Fc1ccc(CNc2nc(-c3ccco3)cc(C(F)(F)F)n2)cc1`, 9.71%.
On to `COc1ccc(/C=N/NC(=O)c2cccc([N+](=O)[O-])c2)cc1OS(=O)(=O)c1ccccc1`, for which the inhibition was 2.68%.
As for `COc1ccc(NC(c2ccccc2)c2ccncc2)cc1` (stereo unspecified), the figure is 7.39%; as for `CCC(C)(C)NC(=O)C(c1ccc(C)cc1)N(CCN1CCOCC1)C(=O)CNC(=O)c1cccs1` (stereo unspecified), 2.09%; as for `Cc1c(NC(=O)Cc2noc3ccccc23)cccc1[N+](=O)[O-]`, -3.42%.
As for `CCN(CCCNC(=O)CN(C)S(=O)(=O)c1cccc2nsnc12)c1ccccc1`, the inhibition is 20.3%.
The result for `CCCCC(=O)N/N=C/c1sccc1C` reads -0.53%; that for `Cc1ccsc1/C=N/n1cnnc1`, -12.8%; that for `O=Cc1ccc(-c2cccs2)s1`, -3.47%.
As for `CC(=O)c1ccc(-c2cccs2)s1`, the figure is 2.24%.
Consider `CCOC(=O)c1[nH]c(C)c(C(=O)N(CC)CC)c1C`, for which the inhibition is 4.43%.
`CC(=O)NS(=O)(=O)c1ccc(NC(=O)c2ccc(-n3nc(C)cc3C)cc2)cc1`: the inhibition is 0.12%.
As to `CCOC(=O)C1CCN(C(=O)COC(=O)c2cc(-c3cccs3)nn2-c2ccccc2)CC1`, the inhibition was -3.24%.
As for `O=C(O)CCN1/C(=C/C=Nc2ccccc2)Oc2ccccc21`, the figure is 20.6%.
As for `O=S1(=O)CC(O)C(NCc2ccco2)C1` (stereo unspecified), the figure is 11.1%; as for `COc1ccc(NC2CS(=O)(=O)CC2NCc2ccccc2)cc1` (stereo unspecified), -0.42%; as for `COc1ccc(C2c3c(oc4ccccc4c3=O)C(=O)N2c2ccccn2)cc1OC` (stereo unspecified), -8.31%.
As for `COC(=O)c1cc(O)c(O)c(O)c1`, the figure is 16.7%.
With `COC1OC(COC(=O)c2ccccc2)C(OC(=O)c2ccccc2)C1OC(=O)c1ccccc1` (stereo unspecified), the inhibition was 3.23%.
For the molecule `O=C1c2ccccc2C(=O)N1CCc1csc(-c2ccccc2)n1`, the inhibition was 0.09%.
The result for `O=C(O)CC(Cn1[nH]nnc1=S)c1ccccc1` (stereo unspecified) reads -2.23%; that for `O=C(O)CC(c1ccccc1)c1ccccc1`, 0.95%.
As for `Cc1cccc(N=CC=C2OC(C)(C)C(C)(C)O2)c1`, the inhibition was -6.65%.
As for `Cc1ccc(NC(=O)CNC(=O)c2ccc(C(C)(C)C)cc2)cc1S(=O)(=O)N1CCOCC1`, the figure is 0.79%.
`CCO[C@H]1OC(C(=O)N2CCN(Cc3ccc4c(c3)OCO4)CC2)=C[C@@H](c2cn(C(C)=O)c3ccccc23)[C@@H]1CCCO`: the inhibition was -9.76%.
As for `CC1CCC2(CC1)NC(=O)N(CC(=O)NCc1ccc3c(c1)OCO3)C2=O` (stereo unspecified), the figure is -3.28%; as for `O=C(CN1C(=O)NC2(CCCCC2)C1=O)NCc1ccc2c(c1)OCO2`, -8.65%; as for `O=C(CN1C(=O)NC2(CCCCCC2)C1=O)NCc1cccs1`, -5.46%.
The result for `CC1CCC2(CC1)NC(=O)N(CC(=O)NCc1cccs1)C2=O` (stereo unspecified) reads -3.91%; that for `O=C(c1nc2ccccn2c1CNCCCn1cccn1)N1CCCC1`, 23.8%.
The result for `C/C(=N\NC(=O)Cn1ccc(C(F)(F)F)n1)c1ccc2c(c1)OCO2` reads -1.38%.
For the molecule `CCN(CC)CCOC(=O)c1ccc(NC(=O)c2cccc(C)c2[N+](=O)[O-])cc1`, the inhibition is 2.15%.
As for `COc1ccc(CNC(=O)C(c2ccncc2)N(C(=O)Cc2cccs2)c2cccnc2)cc1` (stereo unspecified), the inhibition was 2.85%.
The result for `COc1ccc(NC(=O)C[C@H]2C(=O)N(Cc3cccnc3)C[C@@H]2Cc2ccccc2)cc1` reads -1.58%.
As for `O=C(NCCc1ccccc1)c1ncn[nH]1`, the figure is 28.1%; as for `CCCNC(=O)Cc1ncn[nH]1`, -3.15%.
The result for `O=C(CCN1C(=O)c2ccccc2C1=O)CN1CCOCC1` reads -9.57%; that for `O=C(NC1CCCC1)C(c1ccc(Cl)cc1)N1CCc2ccccc21` (stereo unspecified), 2.15%.
Regarding `CCc1ccc(CN(Cc2cccnc2)C(=O)/C=C/c2ccc(OC)cc2)cc1`, the inhibition was -6.21%.
As for `CC(C)(C)c1ccc(C(=O)N2CCN(c3ncccn3)CC2)cc1`, the figure is -3.51%.
The result for `CCN1C(=O)/C(=C/N2CCc3ccccc32)SC1=S` reads 2.5%.
As for `c1ccc2c(c1)CCN2CCN1CCc2ccccc21`, the figure is -3.68%; as for `O=C(C#Cc1ccccc1)c1ccccc1`, -8.84%.
With `COc1ccc(Cl)cc1N(CC(=O)Nc1cccc(SC)c1)S(C)(=O)=O`, the inhibition was 4.16%.
As for `CCN1C(=O)/C(=C/N(C)c2ccccc2)OC1=S`, the figure is 0.98%; as for `CC(C)(C)c1ccc(OCCC(=O)Nc2cccc(S(=O)(=O)NC3=NCCCCC3)c2)cc1`, -0.89%; as for `O=C(NCc1ccco1)c1csc(Nc2ccccc2Cl)n1`, -7.13%.
As for `COc1ccc(Nc2nc(C(=O)NCc3ccco3)cs2)cc1`, the figure is -1.71%.
